Here are results for 4 compounds from publication PMC11062922 (Nature Chemical Biology, 2023).

Common to all, as to parameters: species or system human, MV4-11 + K-562 + COLO205 + SK-N-BE2 + OVCAR-8
For assay [1], the system named is ABCD3. Particulars: read-out: apparent Kd; compound concentrations: 100 nM and 1000 nM (sheet 'Samples'), CATDS: 4.0800331971119997E-3; n = 1.
For assay [2], the system named is ACOX3. Particulars: read-out: apparent Kd; compound concentrations: 100 nM and 1000 nM (sheet 'Samples'), CATDS: 4.2441767473343E-3; n = 1.
For assay [3], the system named is FN3K. Particulars: read-out: apparent Kd; compound concentrations: 100 nM and 1000 nM (sheet 'Samples'), CATDS: 4.2262124169733604E-3; n = 1.
In assay [4] the test system is GRAMD1A. Particulars: read-out: apparent Kd; compound concentrations: 100 nM and 1000 nM (sheet 'Samples'), CATDS: 3.9512769472384501E-3; n = 1.
The test system of assay [5] is MAP3K3. Particulars: read-out: apparent Kd; compound concentrations: 100 nM and 1000 nM (sheet 'Samples'), CATDS: 4.1000911479265297E-3; n = 1.
Assay [6] relates to MAPK3. Particulars: read-out: apparent Kd; compound concentrations: 100 nM and 1000 nM (sheet 'Samples'), CATDS: 4.9102061744830498E-3; n = 1.
Assay [7] deals with PKMYT1. The settings on record: read-out: apparent Kd; compound concentrations: 100 nM and 1000 nM (sheet 'Samples'), CATDS: 4.7786675943352697E-3; n = 1.
Assay [8] deals with SLC25A5. The settings on record: read-out: apparent Kd; compound concentrations: 100 nM and 1000 nM (sheet 'Samples'), CATDS: 3.4931763386449499E-3; n = 1.
Assay [9] deals with TAOK2. The settings on record: read-out: apparent Kd; compound concentrations: 100 nM and 1000 nM (sheet 'Samples'), CATDS: 4.3468745935786399E-3; n = 1.
The subject of assay [10] is DAPK3. Particulars: read-out: apparent Kd; compound concentrations: 100 nM and 1000 nM (sheet 'Samples'), CATDS: 6.6145961365307402E-3; n = 1.
Assay [11] concerns PGK1. Particulars: read-out: apparent Kd; compound concentrations: 100 nM and 1000 nM (sheet 'Samples'), CATDS: 0.13034020177251299; n = 1.
In assay [12] the test system is AMPK-alpha1. Particulars: compound concentrations: 100 nM and 1000 nM (sheet 'Samples').
Assay [13] concerns CLK1. Particulars: compound concentrations: 100 nM and 1000 nM (sheet 'Samples').
For assay [14], the system named is DYRK1A. The settings on record: compound concentrations: 100 nM and 1000 nM (sheet 'Samples').
The test system of assay [15] is MLK3. The settings on record: compound concentrations: 100 nM and 1000 nM (sheet 'Samples').
In assay [16] the test system is NEK3. Particulars: compound concentrations: 100 nM and 1000 nM (sheet 'Samples').
Assay [17] concerns NEK9. Particulars: compound concentrations: 100 nM and 1000 nM (sheet 'Samples').
In assay [18] the test system is SRC. The settings on record: compound concentrations: 100 nM and 1000 nM (sheet 'Samples').
In assay [19] the test system is STK16. The settings on record: compound concentrations: 100 nM and 1000 nM (sheet 'Samples').
Assay [20] has as its system TYK2(JH2domain-pseudokinase). The settings on record: compound concentrations: 100 nM and 1000 nM (sheet 'Samples').

SMILES strings stand for the structures.
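For Kinobeads Data in this document: kinobeads ε competition pulldown from cell lysate, compound preincubated 45 min at 4 °C, bound kinases quantified by LC–MS/MS relative to DMSO control.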

`Cn1ncc2c(N)ncnc21` [SKF-18267]: the potency estimated from few doses in [1] was 1.27 µM; in assay [2], 1.16 µM; in assay [3] it was 1.17 µM; in assay [4], 1.38 µM; in [5] it was 1.26 µM; in assay [6], 0.844 µM. Besides, the potency estimated from few doses in assay [7] was 0.892 µM; in assay [8] it was 1.95 µM; in [9], 1.1 µM.
As for `O=C1N=C(NCCc2ccc(Cl)cc2)S/C1=C\c1ccc2ncccc2c1` [RO4498479-000], in assay [10], the potency estimated from few doses was 2.11 µM.
As to `COc1cccc2c(-c3ccncc3)c(-c3ccc(F)cc3)nn12` [GW468513X], the potency estimated from few doses in assay [11] is 0.0623 µM.
Take `COc1cc(Nc2ncc3c(C)nc(-c4cc5ccccc5[nH]4)n3n2)cc(OC)c1OC` [GW869516X]: the “Kinobeads Data” value in assay [12], in assay [13], in assay [14], in assay [15], in [16] and in assay [17] was “no target” throughout. Besides, the “Kinobeads Data” value in [18], in [19] and in [20] was “no target” in each case.
